Among the data in PubChem BioAssay AID2110 (National Center for Advancing Translational Sciences (NCATS), 2009) are Potency values, retold here.

The structures appear in SMILES notation. Results filed as inconclusive are left out. A call without a number means that no potency is given here. Active and inactive are the calls of the source. Calls follow the shape of the dose curve; as a rule, active = well fitted curve in either direction with a large enough effect; inconclusive = small, poorly fitted or top-dose-only effect; inactive = no such curve, though single readings can be large or run the other way.

The experiment has as its target Lysosomal alpha-glucosidase (Homo sapiens) (UniProt P10253). As to the kind of experiment: Confirmation of Inhibitors and Activators of Purified Human alpha-Glucosidase Using an Alternate Red Fluorescent Susbtrate. An excerpt:
NIH Chemical Genomics Center [NCGC]
NIH Molecular Libraries Probe Production centers Network [MLPCN]
Assay Submitter (PI): Wei Zheng
Alpha-glucosidase is responsible for hydrolysis of terminal, non-reducing 1,4-linked alpha-D-glucose residues with release of alpha-D-glucose. It is a lysosomal hydrolase that is required for the degradation of a small percentage (1-3%) of cellular glycogen in human. Deficiency of this enzyme results in glycogen-storage disease type II (GSDII), also referred to as Pompe disease, an autosomal recessive disorder. Structurally normal glycogen is accumulated in lysosomes and cytoplasm in affected patients, primarily in muscle tissues. Excessive glycogen storage within lysosomes may interrupt normal functioning of other organelles and leads to cellular injury. […]
This is a fluorogenic enzyme assay with resorufin-alpha-D-pyranoside as the substrate and recombinant human alpha-glucosidase as the enzyme preparation. Upon the hydrolysis of this fluorogenic substrate, the resulting product, resorufin, can be excited at 573 nm and emits at 610 nm which can be detected by a standard fluorescence plate reader. […] The AC50 values were determined from concentration-response data modeled with the standard Hill equation. […]
(6) Detect the assay plate in a ViewLux plate reader (PerkinElmer) with Ex=365 nm and Em=440nm. […]

As to `CC[C@@]1(O)C(=O)OCc2c1cc1n(c2=O)Cc2cc3ccccc3nc2-1`, the Potency result was “inactive”.
To `Cc1c2ccncc2c(C)c2c1[nH]c1ccccc12` belongs 35.5 µM (active).
